The full list was thinned out, with hits kept by preference.
RBX1-CUL1 inh – human ROC1-CUL1 E3 ligase inhibition; in vitro K48 di-Ub FRET, acceptor:donor ratio, 45 min; inhibition, % at 10 µM; 0.6% of 140,000 active; AID 1347404; in the data active = inhibition above about 25%
Of the large screens only hits and unclear results are named; the others gave an inactive call.

O=[N+]([O-])c1ccc(N/N=C\c2cccs2)c([N+](=O)[O-])c1	none
Cc1ccccc1N1C(=O)C(C=NC2CC2)C(=O)N(c2ccccc2C)C1=S	none
N#CC1=C(c2ccco2)C2CCCCC2=NC1=S (centres undefined)	none
Fc1ccc(-c2csc(Nc3ccc(OC(F)(F)F)cc3)n2)cc1	none
C=CCn1c(SCC(=O)Nc2sc(C(=O)OCC)c(C)c2C(=O)OCC)nc2scc(-c3ccco3)c2c1=O	none
CC(C)(C)C(=O)n1ccc2ccccc21	none
Cc1ccccc1N=C1CC=CC=CC1=O	none
Cc1noc(-c2ccc(N(CC3CCC(=O)N3)C(C)C)nc2)n1 (centres undefined)	none
CCOC(=O)NC1Cc2ccccc2Sc2ccc(Cl)cc21 (centres undefined)	none
Cc1ccccc1N1C(=O)/C(=C/c2cc(Cl)cc(Cl)c2O)C(=O)NC1=S	none
CCOc1ccc(OCC)c(N2C(=O)NC(=O)/C(=C\c3cccs3)C2=O)c1	none
CCOC(=O)c1c(CC(NC(C)=O)(C(=O)OCC)C(=O)OCC)n(C)c2cc(Br)c(OC(C)=O)cc12	none
CC1=NN(c2ccccc2)C(=O)/C1=C/c1ccccc1OCc1ccccc1C	none
O=C(/C=C/c1ccco1)CC1(O)C(=O)N(Cc2ccccc2Cl)c2ccccc21 (centres undefined)	none
CC(C)OC(=O)c1ccc(NC(=O)c2cccc(COc3ccc4c(c3)CCC4)c2)cc1	none
Cc1cccc2sc(NC(=O)c3ccc(C(F)(F)F)cc3)nc12	none
CCCN(CCC)S(=O)(=O)c1ccc(NC(=O)COC)cc1	none
CC1(O)CC(=O)C(C(=O)OCc2ccccc2)C(c2ccc(O)cc2)C1C(=O)OCc1ccccc1 (centres undefined)	none
CCOC(=O)c1sc(SC)c(C#N)c1O	none
O=C(NC1CCCC1)c1ccc(-n2nncc2-c2ccccc2)cc1	none
O=C(O)c1ccc2c(c1)C1C=CCC1C(c1cccc3ccccc13)N2 (centres undefined)	RBX1-CUL1 inh 95
OCc1cc(Br)cc(Br)c1OCc1ccccc1F	none
CC(=O)N1/C(=C/c2ccccc2O)C(=O)c2cc(Br)ccc21	none
Cc1ccc(OC(C)C(=O)Nc2nnc(SCc3ccccc3F)s2)cc1C (centres undefined)	none
CO[C@H]1[C@H](NC(=O)COc2ccccc2)c2ccccc2C12CCN(C(=O)C(=O)CC(C)C)CC2	none
CC(NC(=O)CN(C)C1CCCCC1)c1ccccc1 (centres undefined)	none
O=C(/C=C/c1ccc2c(c1)OCO2)Sc1ccc(Cl)cc1	none
Clc1ccccc1C1NCCS1 (centres undefined)	RBX1-CUL1 inh 31
C=CCOc1ccc(C(=O)N2CCN(c3cccc(C)c3C)CC2)cc1	none
Cn1nccc1C(=O)C#Cc1ccccc1	RBX1-CUL1 inh 62
Cc1ccc(N2C(=O)/C(=C/c3cccn3-c3ccc(N(C)C)cc3)C(=O)NC2=S)cc1C	RBX1-CUL1 inh 35
CCCCCCCSc1nnc2n(-c3ccc(OC)cc3)c(=O)c3c4c(sc3n12)CCCC4	none
Cc1cc(C)cc(NS(=O)(=O)c2cc3[nH]c(=O)c(=O)[nH]c3cc2C)c1	none
Cc1cccc(C(C)C)c1NC(=O)c1ccc([N+](=O)[O-])c(Cl)c1	none
COc1cc(CC2=NC(=S)N(C)C2=O)c(Br)cc1OCc1ccc(Cl)cc1	none
O=C(N/N=C/C=C/c1c[nH]c2ccccc12)c1ccc(Cl)cc1	none
O=C1OC(c2ccc3ccccc3c2)=N/C1=C/c1ccc(-c2cc(Cl)ccc2Cl)o1	none
O=C1NC(=S)N(c2ccc(Cl)cc2)C(=O)/C1=C/c1cccn1-c1cccc(C(=O)O)c1	RBX1-CUL1 inh 25
CC[n+]1cc(Cl)nc(-c2ccccc2)c1-c1ccccc1	RBX1-CUL1 inh 38.7
Cc1ccc(-c2nn3c(-c4cccs4)c(C#N)cnc3c2Br)cc1	none
Cc1cc(C(F)(F)Cl)n2ncc(-c3ccccc3)c2n1	none
COc1cc(/C=N/NC(=O)CSc2nnc(-c3ccc(C)cc3)n2C)ccc1O	RBX1-CUL1 inh 27
COc1cc(/C=C2\C(=O)NN(c3ccccc3)C2=O)ccc1OCCCOc1ccccc1	none
C#CCN(Cc1cccc(OCC(O)CN2CCC(O)CC2)c1)C1CCCCC1 (centres undefined)	none
COC(=O)C1=C2C(=O)NCCN2C2=C(C(=O)CCC2)C1c1cccc(F)c1 (centres undefined)	none
COc1ccc(/C=C2\SC(=Nc3cccc(Cl)c3C)NC2=O)c(OC)c1	none
CC1(CNC(=O)c2cc(COc3ccccc3F)[nH]n2)COC1	none
O=C1C(Cl)=C(N2CCN(S(=O)(=O)c3ccc(Cl)cc3)CC2)C(=O)c2ccccc21	none
CCOC(=O)C1=C(C)N=c2s/c(=C\c3ccc(Cl)cc3)c(=O)n2C1c1ccc(C(C)C)cc1 (centres undefined)	none
O=C(Nc1cc2nn(-c3ccccc3)nc2cc1Cl)c1ccccc1Br	none
CCOc1c(I)cc(I)cc1/C=C1/C(=O)N(c2ccc(Cl)c(Cl)c2)N=C1C	none
Cc1cc(C=Nc2ccc(N3CCOCC3)cc2)c(C)n1-c1ccc(Br)cc1F	none
O=C1NN(c2ccc(Cl)c(Cl)c2)C(=O)/C1=C/c1cc(Br)ccc1O	RBX1-CUL1 inh 73.2
COc1ccc(C(=O)NNC(=O)CSc2nnc(-c3ccc(OC)cc3)n2-c2ccc(OC)cc2)cc1	none
COc1ccc(-c2cc(-c3ccccc3)nc(N/N=C\c3ccc(OC)cc3OC)n2)cc1	none
O=C1N=c2ccc([N+](=O)[O-])cc2=C1N=Nc1c(O)[nH]c2ccc([N+](=O)[O-])cc12	RBX1-CUL1 inh 45
Cc1ccc(/C=N/NC(=O)CSc2nnc(-c3ccc(Br)cc3)n2C)cc1	none
CC(=O)Cc1ccccc1/C=C1\OC(=O)c2ccccc21	none
CCN(CC1CCN(C2CCN(C)CC2)CC1)C(=O)c1cc(C)[nH]n1	RBX1-CUL1 inh 26
COc1ccc(-c2nnc(-c3ccccc3)o2)cc1S(=O)(=O)NCCc1ccccc1	none
O=C(O)c1sccc1-c1ccsc1	none
Cc1cccc(OC(=O)COc2ccc(Cl)cc2Cl)c1C	none
C=CCOc1ccc(C2C3=C(CCCC3=O)N(CC(=O)O)C3=C2C(=O)CCC3)cc1	none
Cc1ccc(/C=C/C(=O)Nc2ccccc2C(N)=O)o1	none
O=C(O)c1ccc(C2Nc3ccccc3-c3nnc(SCc4ccc(Cl)cc4)nc3O2)cc1 (centres undefined)	RBX1-CUL1 inh 25.7
CNC(=O)c1ccc(C2CCCN2C(=O)c2cc3cccnc3nc2C)s1 (centres undefined)	none
O=C(CSc1nc2sc3c(c2c(=O)n1-c1ccccc1)CCC3)NCCc1ccc2c(c1)OCCO2	none
C=CCN1C(=O)NC(=O)/C(=C\c2cc(Br)ccc2OCc2ccc(Cl)cc2Cl)C1=O	RBX1-CUL1 inh 101
CCOc1cc(C2C(C(=O)c3cc4ccccc4o3)C(=O)C(=O)N2Cc2ccco2)ccc1O (centres undefined)	none
COc1ccc(C(=O)NNC(=O)CSc2nnc(C)n2-c2ccccc2)cc1	none
CC1=NN(c2ccccc2)C(=O)/C1=C/c1ccccc1OCc1ccc(C(=O)O)cc1	RBX1-CUL1 inh 51
Cc1ccc(-c2cn3c(n2)sc2cc(C(=O)NCCCN4CCCCC4)ccc23)cc1	none
CCN1CCN(C(c2ccc(SC)cc2)C2C(=O)C=C(C)N(Cc3ccco3)C2=O)CC1 (centres undefined)	none
CCN(Cc1ccccc1)c1nc(CNC(=O)Cn2nc(C)c3ccccc3c2=O)nc2ccccc12	none
Cc1ccccc1NC(=O)c1ccc(C2CCCN2)s1 (centres undefined)	none
Cc1cccc(N2C(=O)/C(=C/c3cccn3-c3cccc(C(F)(F)F)c3)C(=O)NC2=S)c1	none
Cc1ccc(C2=CSC3=NN=C(c4ccccc4)C(c4ccccc4)N23)cc1 (centres undefined)	none
C=CCNC(=O)C1CCCN(S(=O)(=O)CC)C1 (centres undefined)	none
COc1ccc(/C=C2\C(=O)NN(c3ccc(Br)cc3)C2=O)cc1Br	none
O=C1NN(c2cccc(Cl)c2)C(=O)/C1=C\c1ccc(F)cc1	RBX1-CUL1 inh 83
Cn1cc(CNc2nc3nonc3nc2N2CCCCCC2)cn1	none
CN1C2CCC1/C(=C/c1cccn1C)C(=O)/C2=C\c1cccn1C	RBX1-CUL1 inh 25
O=C1NC(=S)N(c2cccc(Br)c2)C(=O)/C1=C/c1ccccc1O	none
C=CCOc1ccc(/C=C2\SC(=S)N(c3ccc(OC)cc3)C2=O)cc1OCC	none
